# Screening results as filed in PubChem.
# Pf growth 48h – inhibits P. falciparum growth in the first generation, 48 h; 5.9% of 310,000 active; AID 504832; P. falciparum luciferase growth in erythrocytes, 48 h; Potency, µM (doses to about 28.7 µM), for inactives: top-dose activity change, negative = inhibition, actives largely listed as inhibitors; further: potency means the concentration at half of the fitted maximal effect; on the % scale 0 is the no-effect control and ±100 the full control effect
#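 Read-out is firefly luciferase luminescence from an integrated reporter in P. falciparum, so falling signal marks reduced parasite growth. Infected erythrocytes were at 2% hematocrit and 0.1% parasitemia (final) in Albumax-supplemented RPMI 1640.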
# Pf growth 96h – P. falciparum growth inhibition at 96 hours; P. falciparum luciferase reporter growth, 96 h; Potency, µM (series often up to 28.7 µM), for the others: at the highest dose activity change, negative = inhibition, most hits filed as inhibitors; 6.9% of 320,000 active; further: potency means the concentration at half of the fitted maximal effect; on the % scale 0 is the no-effect control and ±100 the full control effect
#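 Erythrocytes infected with luciferase-expressing P. falciparum were dispensed at 2% hematocrit and 0.05% parasitemia (final), then incubated with compounds 96 hours at 37 C in 5% CO2. Luminescence after detection reagent addition reported growth.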
# FBPA Giardia inh – Giardia lamblia aldolase inhibition; A8B2U2; purified Giardia FBPA; Potency, µM (top dose mostly 59.6 µM), for the others: at the highest dose activity, negative = inhibition, usual class: inhibitors; 0.71% of 290,000 active; further: potency means the concentration at half of the fitted maximal effect; on the % scale 0 is the no-effect control and ±100 the full control effect; nearly all actives have a fitted effect of over 55% in size
# Target sequence (A8B2U2 whole entry, looked up): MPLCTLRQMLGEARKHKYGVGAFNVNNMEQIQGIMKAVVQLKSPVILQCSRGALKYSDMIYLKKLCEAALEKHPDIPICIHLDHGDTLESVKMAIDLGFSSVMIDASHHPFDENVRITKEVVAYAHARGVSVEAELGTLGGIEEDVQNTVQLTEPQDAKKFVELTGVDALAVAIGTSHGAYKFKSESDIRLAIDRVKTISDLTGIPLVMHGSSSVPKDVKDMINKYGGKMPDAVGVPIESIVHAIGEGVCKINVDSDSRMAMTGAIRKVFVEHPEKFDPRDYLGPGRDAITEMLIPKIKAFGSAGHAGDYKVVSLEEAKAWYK
#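 Giardia FBPA (40 nM reagent) was preincubated 10 min at RT with compound (up to 57.5 uM final), then substrate plus GAPDH/TPI/NAD/arsenate coupling system with diaphorase/resazurin was added; resorufin fluorescence (525/598 nm) was read after 20 min.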
# NS1 function inh – inhibitors of influenza NS1 protein function; Potency, µM (highest dose often 46.1 µM), without a hit: at the highest dose activity, positive = more growth; 0.4% of 270,000 active; calls by dose curve; further: potency means the concentration at half of the fitted maximal effect; actives are rising curves; nearly all actives have a fitted effect of over 50% in size
#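 Compounds were scored for reversing the slow growth caused by influenza A NS1 in S. cerevisiae, measured by optical density at 600 nm. Assay medium contained 2% galactose at pH 6.0; NS1-free yeast of the same strain were the positive control.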
# CHX counter – counter-screen for Shiga toxin inhibitors: cycloheximide protein synthesis inhibition; max response, %; 12% of 300,000 active; cell reporter, cycloheximide protein synthesis inhibition counterscreen; in the data active means max response mostly above about 13%, no sharp cut-off; inactive means mostly below about 14%; further: read at 38.3 µM for the half of the compounds with a filed dose; 0% is about no effect
# Shiga toxin inh – blocks Shiga toxin action in Vero cells. Vero cells, Shiga toxin protein synthesis inhibition reporter. inhibition, % at 38.7 µM. 9.2% of 290,000 active. AID 2315; in the data active means inhibition mostly above about 28%, no sharp cut-off; inactive means mostly below about 43%; further: 0% is about no effect
# Active calls of the source: *; ? = inconclusive; · = no result shown; + = active, no number; [ ] = remark or other dose. A selection: hits, their analogues and other compounds. The true share with any hit is near 21%. Unless noted, the call rests on the fitted dose curve; in most records, active means well fitted curve in the direction sought with a large enough effect; inconclusive means small, poorly fitted or top-dose-only effect, or another doubt; inactive means no such curve, though single readings can be large; an effect the other way counts as inactive or inconclusive.
SMILES,Pf growth 48h,Pf growth 96h,FBPA Giardia inh,NS1 function inh,CHX counter,Shiga toxin inh
Cc1cc(-c2ccc(C)c(S(=O)(=O)NCCC(C)N3CCCCCC3)c2)on1 (stereo unspecified),12.2%,-17.4%,-6.3%,-3.1%,1.8,-14.8
C/C(=N\NC(=O)c1cc(-c2ccccc2C)nc2ccccc12)c1cccnc1,1.85µM*,?,-5.0%,22.3%,-4.1,-13.5
CC(C)n1cnc2cc(NCc3ccccn3)ccc21,148.7%,·,-28.5%,4.7%,71.9*,70.0*
C[C@@]1(C(NC(=O)c2ccc(-c3ccccc3)cc2)c2ccc(Cl)cc2)C[C@H]1C1CCCCC1 (stereo partly specified),·,·,5.0%,·,·,·
COC(=O)C1CCN(Cc2ccc(OCCCN3CCN(c4ccc([N+](=O)[O-])cc4)CC3)cc2)CC1,2.33µM*,10.4µM*,2.1%,-5.8%,-1.6,20.0
CC(C)CCNC(=O)C1CC(c2cccc([N+](=O)[O-])c2)=NO1 (stereo unspecified),62.9%,48.1%,-1.6%,-3.9%,-4.0,-10.6
CC(=O)c1ccc(NC(=O)NC2CCCc3ccccc32)cc1 (stereo unspecified),-6.1%,-17.5%,4.9%,-11.3%,0.5,3.8
O=C(Cc1cccs1)NCc1cc(Cl)cc(Cl)c1,·,6.4%,3.3%,-13.0%,44.1*,51.6*
COc1ccccc1CNC(=O)C1CCN(S(=O)(=O)c2ccc(N3CCCC3=O)cc2)CC1,11.7µM*,14.7µM*,·,-6.8%,8.7,-4.8
Cc1cccc(NC(=O)CCCn2c(=S)[nH]c3ccccc3c2=O)c1,?,?,2.7%,·,-3.8,-25.0
CCN(CC)S(=O)(=O)c1cc(NC(=O)CN2CCN(c3ccccn3)CC2)ccc1C,?,?,-5.5%,15.4%,10.2,-4.2
COc1ccccc1C(=O)NC(=O)COC(=O)c1ccc(Br)o1,?,27.7%,·,·,·,·
CCOC(=O)N1CCC(NC(=O)c2cc(COc3ccc(F)cc3Cl)on2)CC1,?,34.9%,-1.2%,2.9%,10.8,5.0
COc1ccccc1N1C(=O)NC(=O)/C(=C\c2cnn(-c3ccccc3)c2)C1=O,16.9%[5.75 µM],-22.0%,-5.2%,·,13.3,47.5*
O=C(CSc1nnc(CNC(=O)c2cccc(C(F)(F)F)c2)o1)NC1CCCC1,8.2%,16.4%,·,8.0%,-1.7,-9.4
COc1cccc(C(=O)C2CCCN(C(=O)c3cccc(C#CC(C)(C)O)c3)C2)c1 (stereo unspecified),?,11.7µM*,0.8%,-4.8%,11.7,49.7
COC(=O)[C@@]1(Cc2ccc(F)cc2)[C@H]2c3cc(C(=O)N(C)C)n(Cc4ccc(O)c(OC)c4)c3C[C@H]2CN1C(=O)c1ccccc1,·,·,-12.6%,·,·,·
CN=c1scc(-c2cccs2)n1/N=C/c1ccccc1O,-88.0%,-55.5%,20.6%,5.6%,-13.5,-19.0
CN(Cc1ccccc1)C(=O)CCCn1c(=O)c2cccn2c2cccnc21,?,-17.4%,·,11.6%,-1.1,-4.8
CCC1(CC)Nc2ccccc2C(=O)N1c1ccc(OC)cc1,111.7%,457.5%,0.4%,-1.7%,33.2*,35.7*
Cc1nc2c(sc3nc(N4CCOCC4)c4c(c32)CC(C)(C)OC4)c(-c2ccccc2)c1C(=O)O,15.5%,?,0.2%,-0.9%,-1.5,-6.4
CCNC(=O)C1CN(S(=O)(=O)c2ccccc2)CCN1S(=O)(=O)c1ccccc1 (stereo unspecified),12.5%,2.33µM*,7.4%,2.7%,10.2,-5.5
CCc1ccc(-c2nc(SCC(=O)NC3CC3)n[nH]2)cc1,-2.3%,11.0%,·,·,·,·
CCn1c(SCC(=O)Nc2ccc(Cl)cc2)nc2nc3c(cc2c1=O)CCCC3,?,13.1µM*,1.7%,13.4%,1.0,-5.2
O=C1/C(=C\c2ccncc2)CCc2ccccc21,-24.9%,66.1%,·,·,·,·
SMILES,Pf growth 48h,Pf growth 96h,FBPA Giardia inh,NS1 function inh,CHX counter,Shiga toxin inh
Cc1[nH]n(-c2ccccc2)c(=O)c1C=Nc1cccc(F)c1,-13.5%,-9.5%,-8.0%,-1.5%,9.0,57.1*
O=C(O)c1ccccc1CSc1nc2ccccc2n1Cc1ccccc1C(=O)O,24.4%,-9.1%,24.1%,·,1.6,22.7
Cc1ccc(C)c(NC(=O)CN(C)C(=O)COc2cccc3c2OC(C)(C)C3)c1,19.2%,?,·,·,·,·
CCOc1ccccc1NC(=O)CN1C(=O)COc2ccc(C)cc21,13.6%,?,-1.0%,-14.1%,-3.3,-7.1
O=C(CSc1nc2ccccc2s1)N1N=C(c2cccs2)CC1c1ccc(F)cc1 (stereo unspecified),-20.2%,?,-2.8%,9.9%,-7.4,-8.5
CCNS(=O)(=O)c1ccc(NC(=O)Nc2ccc3c(c2)OCO3)cc1,-14.8%,3.6%,1.5%,-4.2%,29.7*,66.4
O=C(NC1=NCCS1)c1ccccc1Cl,6.1%,2.9%,6.6%,-25.3%,8.2*,15.1
CSc1ncc(CN2CCc3c([nH]c4ccccc34)C2c2cccc(O)c2)cn1 (stereo unspecified),4.15µM*,-52.5%,-18.4%,-4.1%,1.0,-6.9
CC(C)c1nc2ccc(NC(=O)C34CC5CC(CC(C5)C3)C4)cc2[nH]1,·,?,5.2%,-2.7%,20.4*,47.5
CCc1cccc2c(C#N)cn(CC(=O)NCCOC)c12,10.4µM*,-21.0%,3.1%,-5.5%,-5.1,-15.3
CCc1ccc2oc(C(=O)Nc3nonc3C)c(C)c2c1,-46.2%,64.1%,·,-14.6%,35.9*,106.0*
CC(/C=N\NC(=O)Cn1cncn1)=C/c1ccc(C(C)C)cc1,23.2%,20.3%,0.3%,-0.4%,24.2*,80.8*
CN(C)S(=O)(=O)c1ccc(-c2csc(-c3cccnc3)n2)cc1,?,?,-0.4%,-6.1%,19.4,20.6
COc1cccc(/C=N/NC(=O)c2ccc(-n3cnnn3)cc2)c1,-9.5%,-1.8%,·,·,·,·
O=C(/C=C/c1ccc(OCCCF)cc1)N1CCOCC1,97.0%,82.2%,13.4%,2.5%,29.8*,65.8*
CC1(C)Cc2c(c(N3CCOCC3)nc3sc4c(NCc5ccccc5)nnnc4c23)CS1,·,1.04µM*,-9.8%,16.5%,-3.6,-17.2
NC(=O)c1ccc(NC(=O)C#Cc2ccccc2)cc1,?,?,-0.2%,-3.1%,34.8*,56.1*
Cc1ccc(S(=O)(=O)N2CCN(C(=O)Cc3ccc(S(=O)(=O)N4CCOCC4)s3)CC2)cc1,?,11.7µM*,·,11.5%,-1.6,-3.4
Nc1cccc(C(=O)Nc2ccc3nc(-c4cccnc4)[nH]c3c2)c1,-20.6%,-21.1%,-18.1%,?,-3.4,-5.0
CN(C)CCCNC(=O)/C(=N\O)c1ccccc1,6.0%,·,1.7%,7.7%,0.7,-15.2
CC(C)c1ccc(C(=O)NNC(=O)C2CC=CCC2C(=O)O)cc1 (stereo unspecified),31.8%,32.6%,-0.8%,-5.7%,28.4*,64.1*
CCC1Oc2ccc(C)cc2N(CC(=O)N2CCN(c3ccc(F)cc3)CC2)C1=O (stereo unspecified),?,17.9%,7.9%,6.1%,-2.2,-10.1
CN(CC(=O)NC1CCCCCC1)S(=O)(=O)c1ccccc1,17.7%,·,4.3%,2.2%,11.6*,34.1*
COc1ccccc1CNC(=O)Cc1ccc(C)cc1,19.6%,?,2.8%,-4.7%,25.4*,37.7
COc1ccc(C2CC(c3cccs3)=NN2C(=O)CSc2nc3ccccc3s2)cc1 (stereo unspecified),?,?,0.4%,?,-8.0,-17.6
COc1ccccc1Cn1[nH]nnc1=S,82.4%,9.3%,?,5.1%,-1.6,-9.1
